The panel holds about 83,000 compounds, 20% with a hit somewhere; the sample as a whole holds those more often.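 Assay: single dose, 48 h. Readout: percent growth (0 = no net growth; negative = cell death). Active: <10.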 Activity calls are given as the source filed them.
How the values were obtained:
Experiment in all cases: NCI-60 one-dose screen, 48 h (100 = growth as untreated, 0 = no growth, -100 = all killed)
Conditions in all cases: 10 µM
[1] = tested on: NCI-H23 lung
[2] = tested on: NCI-H226 lung
[3] = tested on: NCI-H322M lung
[4] = tested on: HOP-62 NSCLC
[5] = tested on: NCI-H460 lung
[6] = tested on: NCI-H522 lung
[7] = tested on: A549/ATCC NSCLC
[8] = tested on: 786-0 renal
[9] = tested on: COLO 205 colon
[10] = tested on: DU-145 prostate
[11] = tested on: K-562 leukemia
[12] = tested on: MALME-3M melanoma
[13] = tested on: MDA-MB-231 breast
[14] = tested on: RXF 393 renal
[15] = tested on: SF-268 CNS
[16] = tested on: SF-295 CNS
[17] = tested on: SF-539 CNS
[18] = tested on: UACC-257 melanoma
[19] = tested on: M14 melanoma
[20] = tested on: HCT-15 colon

Measured: growth

FC(F)(F)c1ccc(-c2cnc(Cl)nc2N2CCC3(CC2)OCCO3)cc1
inactive: [1] 94.9% | [2] 94.4% | [3] 91.7% | [4] 97.2% | [5] 100% | [6] 63.2% | [7] 90.2% | [8] 95.5% | [9] 93.2% | [10] 95.5% | [11] 93.2% | [12] 78.4% | [13] 102% | [14] 105% | [15] 93.5% | [16] 89.7% | [17] 99.3% | [18] 106% | [19] 96.6% | [20] 93.6%

COc1cc(Cc2cc(-c3ccc(Cl)cc3)n[nH]c2=O)ccc1O
inactive: [1] 83.5% | [2] 224% | [3] 119% | [4] 104% | [5] 74.2% | [6] 105% | [7] 58.6% | [8] 103% | [9] 111% | [10] 128% | [11] 78.5% | [12] 108% | [13] 100% | [15] 93.2% | [16] 124% | [17] 98.4% | [18] 128% | [19] 108% | [20] 104%

CCN(CC)CCC(CNc1c(C)cnc2cc(Cl)ccc12)c1ccc(Cl)c(Cl)c1 (stereo not drawn)
inactive: [1] 63.7% | [2] 85.9% | [3] 51.8% | [4] 68.8% | [5] 63.8% | [6] 49.2% | [7] 64.1% | [8] 60.2% | [10] 73.8% | [13] 25.5% | [15] 71.8% | [16] 65.4% | [17] 20.9% | [20] 32.3%
active: [9] -56.5% | [11] 1.52% | [12] -52% | [18] -49.6% | [19] -64.5%

CCCCCCCCCCCCC1C/C=C\CCCC(=O)O1 (stereo not drawn)
inactive: [1] 91.1% | [2] 167% | [3] 108% | [4] 106% | [5] 109% | [6] 98.1% | [7] 80.7% | [8] 98.4% | [9] 113% | [10] 130% | [11] 101% | [12] 107% | [13] 119% | [15] 103% | [16] 103% | [17] 107% | [18] 118% | [19] 100% | [20] 97.2%

CN(C)CC(O)c1ccc2cc(Br)c3ccccc3c2c1 (stereo not drawn)
inactive: [1] 80.1% | [2] 78.7% | [3] 72.7% | [4] 62.1% | [5] 37% | [6] 65.6% | [7] 57.1% | [8] 54% | [10] 70.7% | [11] 24.7% | [12] 97.1% | [13] 16.8% | [15] 58.5% | [16] 75.6% | [17] 65.9% | [18] 99.2% | [19] 47.2% | [20] 53.7%
active: [9] -67.8%

COc1cc(C(=C2O[C@@H]([C@H]3COC(C)(C)O3)[C@H]3OC(C)(C)O[C@@H]23)c2cc(OC)c(OC)c(OC)c2)cc(OC)c1OC
inactive: [1] 95.2% | [2] 94.4% | [3] 103% | [4] 104% | [5] 111% | [6] 106% | [7] 106% | [8] 97.2% | [9] 117% | [10] 112% | [11] 91.8% | [12] 123% | [13] 91.6% | [15] 113% | [16] 110% | [17] 111% | [18] 105% | [19] 106% | [20] 103%

COc1cc(/C=C2\Oc3cc(OCC(=O)c4ccccc4)ccc3C2=O)cc(OC)c1OC
inactive: [1] 105% | [2] 104% | [3] 126% | [5] 93% | [6] 105% | [7] 118% | [9] 146% | [10] 94.9% | [11] 105% | [12] 114% | [13] 95.6% | [15] 105% | [16] 91.5% | [17] 121% | [18] 132% | [19] 125% | [20] 103%
active: [4] 2.36% | [8] -45.9%

CC/C(=N\N=C(/CC)c1ccc(Br)cc1)c1ccc(Br)cc1
inactive: [1] 86.2% | [2] 94% | [3] 108% | [4] 94.9% | [5] 105% | [6] 71.5% | [7] 98.7% | [8] 98.9% | [9] 100% | [10] 116% | [11] 109% | [12] 90.5% | [13] 103% | [15] 103% | [16] 93.9% | [17] 99.3% | [18] 108% | [19] 98.3% | [20] 85.4%

From PubChem BioAssay (NCI)
